Screens (PubChem BioAssay)
hcDAF-12 act: H. contortus DAF-12 nuclear receptor activators, primary screen, cell-based, luminescence, HEK293, lit1-tk-luc reporter | hit rate 1.4% among 370,000 | activation, % at 6.8 µM | HEK293 hcDAF-12 lit1-tk-luc reporter; 0% DMSO, 100% Δ7-dafachronic acid | AID 652067, 2013;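 active means activation above the mean of all tested compounds plus 3 SD, cut at about 5.5% in these data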;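 further: 100% = response to 3 µM Δ7-dafachronic acid high control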
DAX1 inh-1: DAX1 (NR0B1) inhibitors, primary screen, cell-based, HEK293, Gal4-DAX1, luciferase luminescence. HEK293 Gal4-DAX1 luciferase reporter. inhibition, % at 6.75 µM. Nuclear receptor subfamily 0 group B member 1 (Homo sapiens), P51843. hit rate 0.99% among 340,000;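 active means inhibition above the mean over all tested compounds plus 3 SD, cut at about 4.2% in these data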;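 further: 0% = DAX1-transfected cells with DMSO and 100% = empty-vector control cells with DMSO; inhibition shows as a rise in luminescence from relieved DAX1 repression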
DAX1 inh-2: DAX1 (NR0B1) inhibitors on StAR promoter, primary screen, cell-based, luminescence, SF-1 (NR5A1), full-length DAX-1 | HEK293T StAR-luciferase reporter, SF-1/DAX-1 repression relief | inhibition, % at 6.8 µM | hit rate 1.1% among 370,000 | AID 652010, 2013;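 active means inhibition above the mean over all tested compounds plus 3 SD, cut at about 3.6% in these data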;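 further: 0% = DAX-1 cells with DMSO and 100% = cells lacking DAX-1 with DMSO; higher inhibition means more luminescence from relief of DAX-1 repression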
hgDAF-12 ag: H. glycines DAF-12 receptor agonists, primary screen, cell-based, luminescence, HEK293, GAL4 fusion, UAS-luciferase; AID 687014, 2013; activation, % at 6.8 µM; hit rate 1.8% among 370,000; HEK293 GAL4-hgDAF12 UAS-luciferase reporter, agonist luminescence; normalized to butyrate control; Nuclear hormone receptor DAF-12 (Heterodera glycines), GAL4 fusion;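 active means activation above a cutoff set at the mean of all screened compounds plus 3 SD, cut at about 10% in these data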;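 further: 0% = DMSO wells and 100% = sodium butyrate wells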
ssDAF12 agonist: S. stercoralis DAF-12 nuclear receptor activators, primary screen, cell-based, luminescence, HEK293, GRIP1 co-expression, lit1-tk-luc; Nuclear hormone receptor DAF-12 (Strongyloides stercoralis); HEK293 ssDAF-12/GRIP1 lit1-tk-luc reporter; % of 3 µM dafachronic acid response; activation, % at 6.8 µM; hit rate 1% among 370,000; AID 652126, 2013;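 active means activation above the mean over all tested compounds plus 3 SD, cut at about 0.9% in these data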;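 further: 0% = DMSO-only wells and 100% = 3 µM delta7-dafachronic acid wells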
DAX1 inh confirm: DAX1 (NR0B1) inhibitors relieving SF-1 repression, confirmation, cell-based, luminescence, HEK293T, full-length DAX-1, SF-1 activated StAR promoter | shares compounds with DAX1 inh-2 | hit rate 87% among 2,400 | HEK293T StAR-promoter luciferase reporter, SF-1/DAX-1 repression | inhibition, % at 6.8 µM | AID 652134, 2013;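 active means inhibition above the average of every tested compound plus 3 SD, cut at about 3.8% in these data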;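 further: 0% = DAX-1 cells with DMSO and 100% = no DAX-1 control cells with DMSO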
Target sequence (P51843 whole entry, looked up): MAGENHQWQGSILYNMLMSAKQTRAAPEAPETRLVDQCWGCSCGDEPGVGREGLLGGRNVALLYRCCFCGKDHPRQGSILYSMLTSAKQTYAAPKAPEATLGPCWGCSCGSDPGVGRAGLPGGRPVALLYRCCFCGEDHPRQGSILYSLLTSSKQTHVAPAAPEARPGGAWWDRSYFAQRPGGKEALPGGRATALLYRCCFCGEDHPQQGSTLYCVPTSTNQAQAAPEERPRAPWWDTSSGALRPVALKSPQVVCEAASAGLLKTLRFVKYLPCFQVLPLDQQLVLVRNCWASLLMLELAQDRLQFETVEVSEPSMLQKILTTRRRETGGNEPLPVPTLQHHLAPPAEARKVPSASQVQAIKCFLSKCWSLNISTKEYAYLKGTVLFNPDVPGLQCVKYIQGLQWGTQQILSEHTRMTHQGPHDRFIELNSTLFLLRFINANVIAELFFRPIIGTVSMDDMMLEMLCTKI
SF1 AF2mut Luc: StAR reporter signal changes without DAX1, counter-screen for DAX1 inhibitor project, cell-based, luminescence, AF-2 mutant SF-1, transactivation; HEK293 StAR-luciferase, SF-1 AF2 mutant; AID 652136, 2013; hit rate 78% among 2,400; shares compounds with DAX1 inh-2; inhibition, % at 6.8 µM;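 active means inhibition above the mean of all tested compounds plus 3 SD, cut at about 3% in these data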;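 further: 0% = DAX-1 transfected cells with DMSO and 100% = cells without DAX-1 with DMSO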
* hit, by the source's call; . = no result shown. This is a sample that favours compounds with a hit; in the whole collection about 4.1% have one here.

SMILES | hcDAF-12 act | DAX1 inh-1 | DAX1 inh-2 | hgDAF-12 ag | ssDAF12 agonist | DAX1 inh confirm | SF1 AF2mut Luc
COc1ccc(NC(=O)CN(C)C(=O)C23CC4CC(CC(C4)C2)C3)cc1 | -2 | 1 | -2 | -1 | -1 | . | .
COc1ccc(C2=NN3C(C2)c2ccccc2OC3c2cccs2)cc1 (stereo unspecified) | 7.9* | 2 | 4.5* | 23* | 0 | 12* | 7.6*
Cc1ccc(-c2nnc(SCC(=O)Nc3ccc(OCc4ccccc4)cc3)n2-c2ccc(Cl)cc2)cc1 | 1 | . | -1 | 0 | -1 | . | .
CC(C)[C@@H](C)/C=C/[C@@H](C)[C@H]1CC[C@@H]2[C@]1(C)CCC1[C@]23C=C[C@]2(C[C@@H](O)CC[C@]12C)N(c1cnccn1)O3 (stereo partly specified) | 2 | . | 4.6* | 2 | 0 | 0 | 0
COC(=O)C1CN(Cc2cn(Cc3ccc(Cl)cc3)nn2)CCS(=O)(=O)N1Cc1ccc(OC)cc1 (stereo unspecified) | -2 | . | -2 | -3 | -2 | . | .
CSc1nnc(C)c(=O)n1COC(=O)c1ccc(S(=O)(=O)N2CCOCC2)cc1 | 0 | 1 | 0 | 1 | -1 | . | .
CCN1CCN(c2ccc(NC(=O)c3ccco3)cc2Cl)CC1 | 1 | 1 | 1 | 7 | 0 | . | .
Cn1cnc2cc(NC(=O)c3cccs3)ccc21 | 4 | 5.7* | 4.6* | 7 | -1 | 3.8* | 3.7*
Nc1ccc(S(=O)(=O)Nc2cnc3c(Cl)cccc3n2)cc1 | -1 | 2 | 5.7* | -3 | -1 | 5.2* | -1
O=C(N[C@H](Cc1ccccc1)C(=O)N1CCN(C(=O)N2CCOCC2)CC1)[C@H]1O[C@@H](n2ccc(=O)[nH]c2=O)[C@H](O)[C@@H]1O | 0 | . | 0 | 1 | -1 | . | .
O=C(/C(=C(\[O-])c1ccccc1)[n+]1ccc2ccccc2c1)c1ccc([N+](=O)[O-])cc1 | 5 | 0 | 0 | 1 | 0 | . | .
Cc1cc(N/N=C/c2c[nH]c3ccccc23)c2ccccc2n1 | 4 | 0 | -1 | 3 | 0 | . | .
CSc1ccc(CC(=O)N2CCC(n3nccc3NC(=O)C3CC3)CC2)cc1 | 1 | 0 | 6.0* | 12* | 0 | 2 | 3
CCOc1cc(/C=N/NC(=O)c2ccccn2)ccc1OC(=O)c1ccc(F)cc1 | 1 | 1 | 6.1* | 9 | 0 | 2 | 4.7*
O=C(CCS(=O)(=O)c1ccccc1)N1CCN(c2ccccc2F)CC1 | 3 | 2 | 7.0* | 13* | 0 | 7.6* | 3.1*
O=C(Nc1ccc(C(O)(C(F)(F)F)C(F)(F)F)cc1)c1ccccc1C(F)(F)F | -1 | . | . | 0 | -1 | . | .
CCC(=O)OCCCN1C(=O)CCC12CCC(C)CC2 (stereo unspecified) | -1 | . | 1 | -3 | -1 | . | .
CNc1ccc(/C=C\CCCO)cn1 | 2 | . | 2 | 5 | -1 | . | .
COc1cccc(/C=C/C(=O)NNC(=O)c2ccco2)c1OC | 4 | 1 | 4.9* | 10 | 0 | 9.1* | 6.5*
Cc1cccc(C)c1-n1nnnc1C(c1ccccc1OC(F)(F)F)N1CCN(C/C=C/c2ccccc2)CC1 (stereo unspecified) | -1 | . | 4.7* | 6 | -1 | -3 | -1
Cc1ccc(OCCCC(=O)Nc2nc3ccccc3[nH]2)cc1 | -1 | 0 | 0 | 1 | -1 | . | .
COc1cccc(-c2csc(NC(=O)C3CC3)n2)c1 | 5 | 2 | 5.2* | 12* | -1 | 7.0* | 5.8*
CCN(CC)CCOC(=O)c1ccc(NC(=O)CCCN2C(=O)/C(=C/c3cccs3)SC2=S)cc1 | 0 | 1 | 6.2* | 0 | -1 | 8.5* | 5.4*
Clc1cccc(-c2cc3nc4c(c(NCc5ccco5)n3n2)CCCC4)c1 | 2 | 1 | 4.5* | 8 | -1 | 12* | 4.8*
CC(C)[C@H](NC(=O)OC(C)(C)C)c1cc(C(=O)N2CCOCC2)c(N)s1 | 0 | . | 6.0* | 6 | -1 | 0 | -2
